# Data taken from PubChem BioAssay AID1053185 (Broad Institute, 2014).
# Results with a measured potency or affinity are listed apart. Unmarked numbers belong to inactive results.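 Rule for the calls: active = cell killing with fitted half-maximal concentration at most twice the top valid dose; inconclusive = flat partial loss of 30 to 70%, or poor fit; inactive = the rest.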
# Experiment: cytotoxicity in HEK293 cells, dose response, cytotoxicity control, cell-based, cherry-picked samples (AID 1053185)
# Settings: HEK293T viability, ATP luminescence, 72 h; series mostly up to 26 µM; activity change, negative = cytotoxicity: at the top concentration
row,Compound,"activity change, negative = cytotoxicity"
1,CN(C)C(=O)c1cccc(-c2ccc(C3[C@@H]4CN(Cc5ccccc5F)C[C@H]3N4)cc2)c1 (some centres undefined),-7.48% [at 23.5 µM]
2,COc1ccc2c3c(n(C)c2c1)[C@@H](CO)N(CC1CC1)CC31CN(C(=O)c2ccc3c(c2)OCO3)C1,-7.78%
3,CO[C@@H](CN(C)Cc1cc(F)ccc1F)[C@@H](C)CN(C(=O)Nc1ccc(C(F)(F)F)cc1)[C@H](C)CO,-11.8%
4,CNC[C@@H]1Oc2cc(C#Cc3ccccc3OC)ccc2S(=O)(=O)N([C@H](C)CO)C[C@H]1C,-0.997%
5,COc1cc(CN2C[C@@H]3N[C@H](C2)C3c2ccc(-c3ccc(C#N)cc3)cc2)cc(OC)c1 (some centres undefined),-1.68%
6,C[C@@H]1CN([C@@H](C)CO)C(=O)Cc2cc(NC(=O)C3CCCCC3)ccc2O[C@@H]1CN(C)Cc1ccc(Cl)c(Cl)c1,-9.84%
7,COc1cccc(-c2cccc(-c3nc(C(=O)Nc4ccc(-c5ccccc5)cc4)cc4c3[C@@H](CCO)N(S(=O)C(C)(C)C)C4)c2)c1 (some centres undefined),-5.79%
8,C/C=C/c1ccc([C@H]2[C@@H](CO)N3C(=O)CN(Cc4ccc(F)cc4)C[C@@H]23)cc1,-5.85%
9,O=S(=O)(c1ccc(F)cc1)N1C[C@@H]2N[C@H](C1)C2c1ccc(/C=C/c2ccccc2)cc1 (some centres undefined),-2.66%
